Legend:
Experiment in all cases: log2 ratio of Biotin-Ahx-Ub-VS probe labelling (fragment/DMSO); higher = less target engagement (more negative = stronger competition), active = hit call of the paper (q ≤ 0.05, log2 ratio ≤ -1)
Settings in all cases: compound concentration: 200 uM; treatment time: 3 h
USP19 = biological target: T1, USP19 (UniProt O94966)
T1 sequence (whole entry): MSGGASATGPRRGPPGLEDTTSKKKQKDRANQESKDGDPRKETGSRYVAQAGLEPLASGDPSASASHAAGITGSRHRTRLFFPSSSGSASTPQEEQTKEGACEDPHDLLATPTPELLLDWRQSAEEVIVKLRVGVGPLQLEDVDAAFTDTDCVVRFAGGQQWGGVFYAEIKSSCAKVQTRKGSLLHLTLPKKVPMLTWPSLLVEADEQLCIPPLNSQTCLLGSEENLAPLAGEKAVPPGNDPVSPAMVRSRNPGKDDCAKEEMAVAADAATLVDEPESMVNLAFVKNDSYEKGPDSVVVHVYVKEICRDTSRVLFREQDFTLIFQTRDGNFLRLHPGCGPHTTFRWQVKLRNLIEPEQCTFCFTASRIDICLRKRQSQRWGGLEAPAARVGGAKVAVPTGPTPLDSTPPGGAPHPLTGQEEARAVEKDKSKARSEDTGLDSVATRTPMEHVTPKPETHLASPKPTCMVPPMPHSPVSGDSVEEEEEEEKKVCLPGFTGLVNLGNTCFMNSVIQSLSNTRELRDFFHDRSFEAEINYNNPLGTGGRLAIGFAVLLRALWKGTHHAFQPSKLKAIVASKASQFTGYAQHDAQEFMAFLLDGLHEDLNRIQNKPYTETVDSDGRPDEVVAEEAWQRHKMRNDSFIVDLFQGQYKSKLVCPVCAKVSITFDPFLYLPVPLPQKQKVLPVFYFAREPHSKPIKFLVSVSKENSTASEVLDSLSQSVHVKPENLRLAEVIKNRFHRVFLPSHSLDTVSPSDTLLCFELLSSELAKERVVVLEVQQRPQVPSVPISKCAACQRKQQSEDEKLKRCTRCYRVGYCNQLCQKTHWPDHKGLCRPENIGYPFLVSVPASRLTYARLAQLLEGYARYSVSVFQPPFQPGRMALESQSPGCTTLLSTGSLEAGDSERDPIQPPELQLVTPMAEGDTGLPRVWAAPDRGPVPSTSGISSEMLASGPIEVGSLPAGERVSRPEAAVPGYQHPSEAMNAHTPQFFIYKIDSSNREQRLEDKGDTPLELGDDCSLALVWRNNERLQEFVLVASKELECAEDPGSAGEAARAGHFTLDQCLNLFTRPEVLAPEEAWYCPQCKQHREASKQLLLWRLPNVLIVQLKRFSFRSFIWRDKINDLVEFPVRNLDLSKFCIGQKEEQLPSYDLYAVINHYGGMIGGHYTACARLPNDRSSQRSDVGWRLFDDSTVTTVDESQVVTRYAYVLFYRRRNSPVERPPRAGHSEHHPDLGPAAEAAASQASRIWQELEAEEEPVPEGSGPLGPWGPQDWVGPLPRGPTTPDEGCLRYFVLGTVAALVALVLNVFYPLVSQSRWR
Summary of the method: (§1)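 Each value is an average log2 ratio of fragment to vehicle, tested by unpaired t-test. The underlying Spectronaut label-free quantities were global-median-normalised, and only proteins with ≥2 unique peptides were included. Triplicate HEK293T lysate samples (495 µg) were exposed to fragment at 200 µM or vehicle for 3 h, then to Biotin-Ahx-Ub-VS at 0.5 µM final for 1 h, before NeutrAvidin enrichment of labelled DUBs, LysC and trypsin digestion, and diaPASEF LC-MS/MS.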

USP24 = USP24 (UniProt Q9UPU5)
USP24, sequence (Q9UPU5 whole entry): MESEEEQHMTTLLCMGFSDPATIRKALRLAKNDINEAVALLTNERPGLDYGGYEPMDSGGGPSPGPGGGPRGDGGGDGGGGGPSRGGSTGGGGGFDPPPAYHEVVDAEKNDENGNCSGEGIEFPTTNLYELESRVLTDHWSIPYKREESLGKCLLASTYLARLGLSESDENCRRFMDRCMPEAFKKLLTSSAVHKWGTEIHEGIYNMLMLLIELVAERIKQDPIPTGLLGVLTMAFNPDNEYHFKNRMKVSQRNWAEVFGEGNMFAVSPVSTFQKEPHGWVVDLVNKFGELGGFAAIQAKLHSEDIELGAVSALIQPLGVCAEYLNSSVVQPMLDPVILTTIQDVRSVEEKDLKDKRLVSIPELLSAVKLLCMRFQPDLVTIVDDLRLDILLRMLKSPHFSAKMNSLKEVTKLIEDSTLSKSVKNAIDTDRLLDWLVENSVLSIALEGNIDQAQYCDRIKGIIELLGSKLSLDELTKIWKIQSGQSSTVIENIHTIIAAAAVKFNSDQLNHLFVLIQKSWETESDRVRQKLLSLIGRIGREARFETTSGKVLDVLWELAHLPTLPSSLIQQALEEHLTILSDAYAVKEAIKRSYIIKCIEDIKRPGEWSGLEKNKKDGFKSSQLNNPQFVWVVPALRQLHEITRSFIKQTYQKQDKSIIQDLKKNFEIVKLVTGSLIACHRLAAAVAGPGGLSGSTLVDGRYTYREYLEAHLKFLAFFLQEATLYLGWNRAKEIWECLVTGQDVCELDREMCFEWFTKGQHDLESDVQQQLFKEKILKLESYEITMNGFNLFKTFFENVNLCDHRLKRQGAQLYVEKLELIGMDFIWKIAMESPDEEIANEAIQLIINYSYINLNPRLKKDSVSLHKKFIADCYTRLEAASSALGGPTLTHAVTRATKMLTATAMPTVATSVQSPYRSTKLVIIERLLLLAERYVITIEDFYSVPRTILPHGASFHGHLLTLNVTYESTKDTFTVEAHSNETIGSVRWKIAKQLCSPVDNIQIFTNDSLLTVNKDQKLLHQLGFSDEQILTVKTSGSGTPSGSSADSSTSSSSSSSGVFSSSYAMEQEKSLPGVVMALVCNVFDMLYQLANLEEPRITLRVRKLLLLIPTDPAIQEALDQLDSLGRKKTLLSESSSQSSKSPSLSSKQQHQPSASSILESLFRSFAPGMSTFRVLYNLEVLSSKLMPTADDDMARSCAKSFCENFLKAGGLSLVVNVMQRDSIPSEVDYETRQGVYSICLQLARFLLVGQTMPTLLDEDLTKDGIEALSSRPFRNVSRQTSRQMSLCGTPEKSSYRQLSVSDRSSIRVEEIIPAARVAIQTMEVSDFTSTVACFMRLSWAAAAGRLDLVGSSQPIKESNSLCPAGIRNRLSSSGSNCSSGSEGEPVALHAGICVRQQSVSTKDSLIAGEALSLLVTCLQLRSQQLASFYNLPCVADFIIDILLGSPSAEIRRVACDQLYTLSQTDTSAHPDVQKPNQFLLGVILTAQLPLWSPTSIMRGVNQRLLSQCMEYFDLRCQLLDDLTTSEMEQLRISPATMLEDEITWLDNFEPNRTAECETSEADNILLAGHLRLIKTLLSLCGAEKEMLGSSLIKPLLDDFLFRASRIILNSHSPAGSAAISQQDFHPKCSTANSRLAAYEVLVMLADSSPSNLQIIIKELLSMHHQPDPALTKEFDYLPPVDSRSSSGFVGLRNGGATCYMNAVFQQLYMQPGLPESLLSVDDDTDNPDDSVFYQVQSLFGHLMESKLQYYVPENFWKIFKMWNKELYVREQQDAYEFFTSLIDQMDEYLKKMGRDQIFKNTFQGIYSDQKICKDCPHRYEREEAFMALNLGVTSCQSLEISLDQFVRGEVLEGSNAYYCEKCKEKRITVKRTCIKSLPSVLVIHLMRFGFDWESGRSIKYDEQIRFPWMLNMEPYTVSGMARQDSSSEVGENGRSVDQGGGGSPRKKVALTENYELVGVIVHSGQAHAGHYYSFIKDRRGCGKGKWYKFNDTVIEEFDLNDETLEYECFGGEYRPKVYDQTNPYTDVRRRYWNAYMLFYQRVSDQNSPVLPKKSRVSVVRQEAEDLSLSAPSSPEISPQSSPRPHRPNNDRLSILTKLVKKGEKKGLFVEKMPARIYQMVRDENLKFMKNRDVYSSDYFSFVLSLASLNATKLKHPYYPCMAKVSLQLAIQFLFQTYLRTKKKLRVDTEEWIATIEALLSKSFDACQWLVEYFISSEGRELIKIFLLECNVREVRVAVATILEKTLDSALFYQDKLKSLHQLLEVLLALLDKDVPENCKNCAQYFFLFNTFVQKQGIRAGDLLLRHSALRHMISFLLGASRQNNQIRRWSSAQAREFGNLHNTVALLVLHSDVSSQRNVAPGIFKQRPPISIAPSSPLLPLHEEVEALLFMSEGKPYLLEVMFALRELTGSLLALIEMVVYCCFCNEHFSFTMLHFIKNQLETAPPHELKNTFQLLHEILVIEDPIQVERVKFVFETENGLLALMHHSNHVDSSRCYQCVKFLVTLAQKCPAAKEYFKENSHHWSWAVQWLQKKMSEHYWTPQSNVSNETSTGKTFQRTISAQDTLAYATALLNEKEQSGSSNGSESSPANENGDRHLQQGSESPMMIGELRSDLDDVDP
Summary of the method: as §1

USP25 = biological target: T2, USP25 (UniProt Q9UHP3)
T2 sequence (whole entry): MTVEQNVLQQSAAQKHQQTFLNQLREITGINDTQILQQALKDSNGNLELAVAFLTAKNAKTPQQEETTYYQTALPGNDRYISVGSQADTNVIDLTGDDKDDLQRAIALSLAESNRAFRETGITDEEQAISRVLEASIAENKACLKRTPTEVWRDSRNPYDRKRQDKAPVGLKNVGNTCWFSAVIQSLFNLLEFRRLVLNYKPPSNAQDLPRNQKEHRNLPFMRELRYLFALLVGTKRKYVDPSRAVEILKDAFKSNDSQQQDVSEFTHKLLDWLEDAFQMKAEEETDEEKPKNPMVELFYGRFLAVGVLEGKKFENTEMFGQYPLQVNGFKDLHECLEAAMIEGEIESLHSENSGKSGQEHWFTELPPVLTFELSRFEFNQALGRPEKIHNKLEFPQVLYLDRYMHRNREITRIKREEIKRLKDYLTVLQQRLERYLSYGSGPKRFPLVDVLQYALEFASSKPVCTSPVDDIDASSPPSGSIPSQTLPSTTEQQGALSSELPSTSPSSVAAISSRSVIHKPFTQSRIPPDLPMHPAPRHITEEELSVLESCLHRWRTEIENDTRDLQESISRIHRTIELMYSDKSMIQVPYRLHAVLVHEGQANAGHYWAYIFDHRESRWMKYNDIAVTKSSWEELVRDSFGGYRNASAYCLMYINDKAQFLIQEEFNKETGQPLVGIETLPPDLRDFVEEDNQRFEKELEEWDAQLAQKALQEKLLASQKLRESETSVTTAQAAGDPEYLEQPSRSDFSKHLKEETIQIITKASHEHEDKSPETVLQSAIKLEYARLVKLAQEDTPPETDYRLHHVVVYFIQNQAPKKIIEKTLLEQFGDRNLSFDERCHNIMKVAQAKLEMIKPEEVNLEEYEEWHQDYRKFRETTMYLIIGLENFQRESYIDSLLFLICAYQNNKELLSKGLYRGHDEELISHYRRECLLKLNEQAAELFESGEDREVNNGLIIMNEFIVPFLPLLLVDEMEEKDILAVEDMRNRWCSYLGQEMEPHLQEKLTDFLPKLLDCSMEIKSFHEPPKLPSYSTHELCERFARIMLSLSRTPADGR
Summary of the method: as §1

USP28 = biological target: T3, USP28 (UniProt Q96RU2)
T3 sequence (whole entry): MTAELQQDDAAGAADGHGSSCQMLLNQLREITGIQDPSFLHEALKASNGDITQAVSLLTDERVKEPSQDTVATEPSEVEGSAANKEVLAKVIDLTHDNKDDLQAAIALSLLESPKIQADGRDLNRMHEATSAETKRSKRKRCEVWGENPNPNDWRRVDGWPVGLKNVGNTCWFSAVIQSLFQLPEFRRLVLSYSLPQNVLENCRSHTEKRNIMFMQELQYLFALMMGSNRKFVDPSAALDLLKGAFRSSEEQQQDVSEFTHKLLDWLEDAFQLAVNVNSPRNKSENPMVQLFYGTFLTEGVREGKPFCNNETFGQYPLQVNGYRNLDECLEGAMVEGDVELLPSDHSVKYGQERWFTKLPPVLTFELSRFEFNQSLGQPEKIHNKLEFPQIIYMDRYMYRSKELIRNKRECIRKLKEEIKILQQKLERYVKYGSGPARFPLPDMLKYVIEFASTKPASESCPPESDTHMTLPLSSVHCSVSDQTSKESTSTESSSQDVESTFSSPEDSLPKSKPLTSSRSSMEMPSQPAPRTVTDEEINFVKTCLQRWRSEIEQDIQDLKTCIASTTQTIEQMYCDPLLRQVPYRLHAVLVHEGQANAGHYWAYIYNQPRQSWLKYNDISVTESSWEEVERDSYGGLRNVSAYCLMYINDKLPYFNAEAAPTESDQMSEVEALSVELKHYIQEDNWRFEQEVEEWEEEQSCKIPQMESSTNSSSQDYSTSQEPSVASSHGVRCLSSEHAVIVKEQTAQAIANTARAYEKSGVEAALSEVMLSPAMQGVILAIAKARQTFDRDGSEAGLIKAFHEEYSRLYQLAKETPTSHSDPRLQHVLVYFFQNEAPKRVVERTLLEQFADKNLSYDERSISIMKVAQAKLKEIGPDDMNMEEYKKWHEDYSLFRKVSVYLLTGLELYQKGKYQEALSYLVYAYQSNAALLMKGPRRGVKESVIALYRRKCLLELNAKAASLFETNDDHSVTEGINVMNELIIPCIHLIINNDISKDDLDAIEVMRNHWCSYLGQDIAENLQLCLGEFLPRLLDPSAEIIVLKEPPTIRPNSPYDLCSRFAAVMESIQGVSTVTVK
Summary of the method: as §1

Measured: log2 ratio of Biotin-Ahx-Ub-VS probe labelling

Cc1ccccc1C1(CNC(=O)CCl)CCOCC1
inactive: USP19 -0.115 | USP24 -0.178 | USP25 -0.264 | USP28 -0.284

Source: the supplement of paper PMC11732987, “Enantioselective OTUD7B fragment discovery through chemoproteomics screening and high-throughput optimisation” (Communications Chemistry, 2025)
